# What was measured:
# Assay in all cases: DAPPL (digital affinity profiling via proximity ligation, sequencing); 10 mM Tris-HCl pH 7.5, 50 mM NaCl, 1 mM DTT, 4% glycerol, room temperature, 30 min; GST-TFs on glutathione beads, 16-mer random dsDNA library, 0.1% formaldehyde crosslink after washing; high values mean tight binding
# FLI1 = molecular target: T1, FLI1 (Homo sapiens, UniProt Q01543 1-452); conditions: protein: recombinant; tags: N-terminal GST; dsDNA, one strand shown
# T1 sequence: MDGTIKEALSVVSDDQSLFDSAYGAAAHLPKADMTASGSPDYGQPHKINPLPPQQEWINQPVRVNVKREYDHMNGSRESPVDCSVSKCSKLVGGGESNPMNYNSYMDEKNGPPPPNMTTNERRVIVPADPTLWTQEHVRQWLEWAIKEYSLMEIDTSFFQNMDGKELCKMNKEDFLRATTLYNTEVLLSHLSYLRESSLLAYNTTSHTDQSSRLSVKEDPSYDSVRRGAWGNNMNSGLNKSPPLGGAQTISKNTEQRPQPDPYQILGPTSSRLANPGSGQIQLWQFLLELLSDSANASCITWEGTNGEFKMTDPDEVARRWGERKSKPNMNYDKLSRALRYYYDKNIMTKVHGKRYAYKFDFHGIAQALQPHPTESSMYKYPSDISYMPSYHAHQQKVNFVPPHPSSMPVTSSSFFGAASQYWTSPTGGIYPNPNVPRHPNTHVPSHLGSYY
# In short: (§1)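 The binding signal reported is, for every hexamer, its read frequency for a factor over its read frequency for the tag-only sample. Reads came from pools of yeast-expressed, GST-fused human transcription factors on glutathione beads, barcoded with DNA and mixed with that sample, which were incubated with 200 nmole of a random double-stranded 16-mer DNA library in Tris/NaCl/DTT/glycerol buffer at room temperature for 30 min. After washing, the pools were crosslinked with 0.1% formaldehyde, proximity-ligated with BsaI/T4 ligase for 1 h at 37 °C, PCR-amplified and sequenced on an Illumina NextSeq500.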
# ELK1 = molecular target: T2, ELK1 (Homo sapiens, UniProt P19419 1-428); conditions: protein: recombinant; tags: N-terminal GST; dsDNA, one strand shown
# T2 sequence: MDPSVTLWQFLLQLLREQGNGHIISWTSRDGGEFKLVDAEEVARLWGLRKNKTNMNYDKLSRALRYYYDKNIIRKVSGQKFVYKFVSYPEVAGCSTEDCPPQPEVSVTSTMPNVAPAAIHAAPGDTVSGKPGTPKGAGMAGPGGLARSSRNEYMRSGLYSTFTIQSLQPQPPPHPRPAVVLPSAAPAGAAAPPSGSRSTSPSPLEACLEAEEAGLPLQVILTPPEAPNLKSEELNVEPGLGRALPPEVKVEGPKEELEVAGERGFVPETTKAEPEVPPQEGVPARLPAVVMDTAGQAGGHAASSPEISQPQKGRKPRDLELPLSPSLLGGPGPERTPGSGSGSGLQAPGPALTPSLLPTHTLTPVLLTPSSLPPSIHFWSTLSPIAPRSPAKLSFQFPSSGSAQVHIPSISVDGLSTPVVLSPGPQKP
# In short: as §1
# GABPA = molecular target: T3, GABPA (Homo sapiens, UniProt Q06546 1-454); conditions: protein: recombinant; tags: N-terminal GST; dsDNA, one strand shown
# T3 sequence: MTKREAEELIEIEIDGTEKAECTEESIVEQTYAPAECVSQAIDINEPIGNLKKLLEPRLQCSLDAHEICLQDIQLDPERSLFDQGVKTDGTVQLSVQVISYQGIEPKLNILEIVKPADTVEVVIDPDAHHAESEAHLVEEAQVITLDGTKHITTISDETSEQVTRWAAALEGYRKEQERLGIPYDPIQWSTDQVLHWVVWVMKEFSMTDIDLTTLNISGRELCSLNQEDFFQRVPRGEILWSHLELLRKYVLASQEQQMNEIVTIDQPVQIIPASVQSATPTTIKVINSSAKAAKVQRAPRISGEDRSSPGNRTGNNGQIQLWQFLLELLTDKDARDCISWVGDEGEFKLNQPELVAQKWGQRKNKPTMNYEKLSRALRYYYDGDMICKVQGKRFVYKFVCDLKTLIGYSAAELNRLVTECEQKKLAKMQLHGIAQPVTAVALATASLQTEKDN
# In short: as §1
# ERG = molecular target: T4, ERG (Homo sapiens, UniProt P11308 1-479); conditions: protein: recombinant; tags: N-terminal GST; dsDNA, one strand shown
# T4 sequence: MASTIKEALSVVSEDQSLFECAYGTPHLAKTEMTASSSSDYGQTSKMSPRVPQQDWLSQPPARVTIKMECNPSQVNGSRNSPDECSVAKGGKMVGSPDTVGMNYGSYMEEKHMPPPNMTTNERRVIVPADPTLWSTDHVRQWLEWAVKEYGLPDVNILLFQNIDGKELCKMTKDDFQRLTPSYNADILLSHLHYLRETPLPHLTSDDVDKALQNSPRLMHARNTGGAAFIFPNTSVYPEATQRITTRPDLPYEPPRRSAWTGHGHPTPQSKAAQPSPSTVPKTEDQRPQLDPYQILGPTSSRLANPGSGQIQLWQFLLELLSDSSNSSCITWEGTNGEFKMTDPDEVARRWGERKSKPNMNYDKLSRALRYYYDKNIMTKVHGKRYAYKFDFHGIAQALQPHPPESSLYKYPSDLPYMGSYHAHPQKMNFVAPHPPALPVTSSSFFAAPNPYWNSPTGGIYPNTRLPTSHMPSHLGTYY
# In short: as §1
# ELF1 = ELF1 (Homo sapiens, UniProt P32519 1-619); conditions: protein: recombinant; tags: N-terminal GST; dsDNA, one strand shown
# In short: as §1
# EHF = molecular target: T5, EHF (Homo sapiens, UniProt Q9NZC4 1-300); conditions: protein: recombinant; tags: N-terminal GST; dsDNA, one strand shown
# T5 sequence: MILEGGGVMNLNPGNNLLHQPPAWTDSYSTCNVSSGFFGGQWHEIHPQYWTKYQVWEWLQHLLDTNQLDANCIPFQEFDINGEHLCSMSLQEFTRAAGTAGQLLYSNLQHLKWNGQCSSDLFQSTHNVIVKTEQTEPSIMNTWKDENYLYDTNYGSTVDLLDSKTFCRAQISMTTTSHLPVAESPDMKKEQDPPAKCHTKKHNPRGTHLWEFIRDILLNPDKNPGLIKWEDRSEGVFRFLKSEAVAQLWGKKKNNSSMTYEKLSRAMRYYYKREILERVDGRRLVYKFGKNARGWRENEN
# In short: as §1
# SPI1 = SPI1 (Homo sapiens, UniProt P17947 1-270); conditions: protein: recombinant; tags: N-terminal GST; dsDNA, one strand shown
# In short: as §1
# SPIB = SPIB (Homo sapiens, UniProt Q01892 1-262); conditions: protein: recombinant; tags: N-terminal GST; dsDNA, one strand shown
# In short: as §1
# ELK3 = molecular target: T6, ELK3 (Homo sapiens, UniProt P41970 1-407); conditions: protein: recombinant; tags: N-terminal GST; dsDNA, one strand shown
# T6 sequence: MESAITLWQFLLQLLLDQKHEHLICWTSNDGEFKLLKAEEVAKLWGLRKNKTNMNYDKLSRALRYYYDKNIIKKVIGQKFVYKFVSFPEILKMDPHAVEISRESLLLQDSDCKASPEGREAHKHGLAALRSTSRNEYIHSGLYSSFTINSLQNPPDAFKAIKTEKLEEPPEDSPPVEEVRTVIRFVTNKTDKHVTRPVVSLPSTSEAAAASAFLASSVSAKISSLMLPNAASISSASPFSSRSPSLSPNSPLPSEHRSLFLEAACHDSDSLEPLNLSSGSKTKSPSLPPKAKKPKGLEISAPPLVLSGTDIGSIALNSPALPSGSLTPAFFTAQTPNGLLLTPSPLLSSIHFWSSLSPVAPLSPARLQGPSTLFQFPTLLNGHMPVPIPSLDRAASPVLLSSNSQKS
# In short: as §1
# FEV = molecular target: T7, FEV (Homo sapiens, UniProt Q99581 1-238); conditions: protein: recombinant; tags: N-terminal GST; dsDNA, one strand shown
# T7 sequence: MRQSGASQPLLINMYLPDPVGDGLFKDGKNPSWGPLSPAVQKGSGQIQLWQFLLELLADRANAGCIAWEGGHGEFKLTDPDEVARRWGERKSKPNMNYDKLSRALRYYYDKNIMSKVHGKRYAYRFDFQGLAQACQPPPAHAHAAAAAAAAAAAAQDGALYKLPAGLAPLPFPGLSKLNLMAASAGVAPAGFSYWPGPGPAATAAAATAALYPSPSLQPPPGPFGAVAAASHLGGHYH
# In short: as §1
# ETV5 = ETV5 (Homo sapiens, UniProt P41161 1-510); conditions: protein: recombinant; tags: N-terminal GST; dsDNA, one strand shown
# In short: as §1
# HSF1 = HSF1 (Homo sapiens, UniProt Q00613 1-529); conditions: protein: recombinant; tags: N-terminal GST; chain copies: 3; dsDNA, one strand shown
# In short: as §1
# SPIC = molecular target: T8, SPIC (Homo sapiens, UniProt Q8N5J4 1-248); conditions: protein: recombinant; tags: N-terminal GST; dsDNA, one strand shown
# T8 sequence: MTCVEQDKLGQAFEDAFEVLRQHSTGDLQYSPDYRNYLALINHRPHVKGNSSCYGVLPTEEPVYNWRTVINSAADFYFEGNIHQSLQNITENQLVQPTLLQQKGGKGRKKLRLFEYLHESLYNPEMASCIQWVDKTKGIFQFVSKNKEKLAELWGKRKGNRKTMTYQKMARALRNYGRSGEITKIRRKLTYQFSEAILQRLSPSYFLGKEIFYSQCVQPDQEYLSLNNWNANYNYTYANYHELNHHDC
# In short: as §1
# ELF4 = ELF4 (Homo sapiens, UniProt Q99607 1-663); conditions: protein: recombinant; tags: N-terminal GST; dsDNA, one strand shown
# In short: as §1
# ELK4 = molecular target: T9, ELK4 (Homo sapiens, UniProt P28324-2 1-405); conditions: protein: recombinant; tags: N-terminal GST; dsDNA, one strand shown
# T9 sequence: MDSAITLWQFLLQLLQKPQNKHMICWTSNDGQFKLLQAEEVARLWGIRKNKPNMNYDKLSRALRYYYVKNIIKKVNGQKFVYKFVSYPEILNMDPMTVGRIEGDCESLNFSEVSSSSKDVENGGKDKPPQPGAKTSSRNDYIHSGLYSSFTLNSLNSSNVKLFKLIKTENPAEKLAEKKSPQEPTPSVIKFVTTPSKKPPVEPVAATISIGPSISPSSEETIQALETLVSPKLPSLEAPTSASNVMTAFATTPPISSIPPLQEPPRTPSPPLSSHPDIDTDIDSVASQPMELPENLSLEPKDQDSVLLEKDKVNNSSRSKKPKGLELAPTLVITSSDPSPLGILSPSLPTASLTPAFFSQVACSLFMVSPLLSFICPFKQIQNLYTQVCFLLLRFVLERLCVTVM
# In short: as §1
# ETV2 = molecular target: T10, ETV2 (Homo sapiens, UniProt O00321 1-342); conditions: protein: recombinant; tags: N-terminal GST; dsDNA, one strand shown
# T10 sequence: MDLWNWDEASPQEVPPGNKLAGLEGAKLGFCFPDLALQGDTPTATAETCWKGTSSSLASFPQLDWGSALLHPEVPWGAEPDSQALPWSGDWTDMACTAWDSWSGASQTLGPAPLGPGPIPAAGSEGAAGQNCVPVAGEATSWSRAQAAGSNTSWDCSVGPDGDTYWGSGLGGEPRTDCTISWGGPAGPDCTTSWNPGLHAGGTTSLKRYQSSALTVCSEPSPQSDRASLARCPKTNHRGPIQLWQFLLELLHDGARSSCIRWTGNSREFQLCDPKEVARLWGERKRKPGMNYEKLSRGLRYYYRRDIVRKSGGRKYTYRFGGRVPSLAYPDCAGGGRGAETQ
# In short: as §1
# ELF3 = molecular target: T11, ELF3 (Homo sapiens, UniProt P78545 1-371); conditions: protein: recombinant; tags: N-terminal GST; dsDNA, one strand shown
# T11 sequence: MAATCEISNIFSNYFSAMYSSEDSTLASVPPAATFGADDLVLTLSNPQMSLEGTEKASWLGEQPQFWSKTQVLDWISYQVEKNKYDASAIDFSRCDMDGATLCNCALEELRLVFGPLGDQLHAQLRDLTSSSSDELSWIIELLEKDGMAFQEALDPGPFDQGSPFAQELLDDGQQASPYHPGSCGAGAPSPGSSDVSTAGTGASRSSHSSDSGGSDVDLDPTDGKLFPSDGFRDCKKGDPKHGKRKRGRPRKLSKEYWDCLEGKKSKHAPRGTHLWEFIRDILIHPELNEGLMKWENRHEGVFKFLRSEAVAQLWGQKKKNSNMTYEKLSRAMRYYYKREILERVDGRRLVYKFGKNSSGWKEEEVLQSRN
# In short: as §1
# ETV1 = ETV1 (Homo sapiens, UniProt P50549 1-477); conditions: protein: recombinant; tags: N-terminal GST; dsDNA, one strand shown
# In short: as §1
# Chain of ELF4 (Q99607 whole entry): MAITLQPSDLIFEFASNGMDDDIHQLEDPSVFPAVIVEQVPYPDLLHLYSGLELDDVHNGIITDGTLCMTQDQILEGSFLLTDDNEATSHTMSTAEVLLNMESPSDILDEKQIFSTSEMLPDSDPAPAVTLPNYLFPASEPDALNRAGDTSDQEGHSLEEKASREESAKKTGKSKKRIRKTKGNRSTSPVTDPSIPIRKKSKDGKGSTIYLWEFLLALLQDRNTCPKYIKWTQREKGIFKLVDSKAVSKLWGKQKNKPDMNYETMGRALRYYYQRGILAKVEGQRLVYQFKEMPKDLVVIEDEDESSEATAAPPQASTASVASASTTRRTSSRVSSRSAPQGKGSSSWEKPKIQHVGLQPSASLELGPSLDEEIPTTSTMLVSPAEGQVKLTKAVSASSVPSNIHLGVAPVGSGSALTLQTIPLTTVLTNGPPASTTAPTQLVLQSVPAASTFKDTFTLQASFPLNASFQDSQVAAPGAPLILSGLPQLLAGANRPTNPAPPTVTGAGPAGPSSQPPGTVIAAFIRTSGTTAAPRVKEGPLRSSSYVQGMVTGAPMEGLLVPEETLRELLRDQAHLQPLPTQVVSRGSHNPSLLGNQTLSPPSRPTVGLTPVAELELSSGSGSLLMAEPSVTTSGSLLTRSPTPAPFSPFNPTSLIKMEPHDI
# Chain of HSF1 (Q00613 whole entry): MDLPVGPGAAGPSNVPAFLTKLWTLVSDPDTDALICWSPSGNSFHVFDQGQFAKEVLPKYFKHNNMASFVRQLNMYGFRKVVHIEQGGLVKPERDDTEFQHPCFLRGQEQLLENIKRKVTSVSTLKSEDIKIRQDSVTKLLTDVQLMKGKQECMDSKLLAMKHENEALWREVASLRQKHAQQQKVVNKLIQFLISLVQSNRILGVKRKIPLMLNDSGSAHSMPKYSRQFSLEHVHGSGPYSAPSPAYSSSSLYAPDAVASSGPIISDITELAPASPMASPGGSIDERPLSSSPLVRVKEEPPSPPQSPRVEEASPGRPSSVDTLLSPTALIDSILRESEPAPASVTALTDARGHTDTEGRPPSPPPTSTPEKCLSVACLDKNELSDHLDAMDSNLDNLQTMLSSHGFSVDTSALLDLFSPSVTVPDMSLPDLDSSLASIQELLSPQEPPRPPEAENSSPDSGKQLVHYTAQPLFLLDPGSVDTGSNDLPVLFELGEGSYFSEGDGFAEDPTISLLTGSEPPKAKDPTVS
# Chain of ETV1 (P50549 whole entry): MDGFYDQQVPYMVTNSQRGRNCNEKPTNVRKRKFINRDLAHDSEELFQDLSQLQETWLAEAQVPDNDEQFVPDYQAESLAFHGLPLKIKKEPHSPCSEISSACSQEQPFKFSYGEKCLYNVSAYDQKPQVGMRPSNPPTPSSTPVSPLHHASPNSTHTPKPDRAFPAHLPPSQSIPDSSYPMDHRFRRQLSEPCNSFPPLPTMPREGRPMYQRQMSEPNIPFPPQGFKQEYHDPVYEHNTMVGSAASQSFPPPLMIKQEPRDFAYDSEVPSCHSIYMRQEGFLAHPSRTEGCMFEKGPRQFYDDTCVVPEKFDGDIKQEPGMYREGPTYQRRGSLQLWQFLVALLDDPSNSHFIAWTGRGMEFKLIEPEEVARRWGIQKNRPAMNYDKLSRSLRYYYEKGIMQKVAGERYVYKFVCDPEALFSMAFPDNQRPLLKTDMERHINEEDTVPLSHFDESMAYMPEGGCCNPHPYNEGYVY
# Chain of ELF1 (P32519 whole entry): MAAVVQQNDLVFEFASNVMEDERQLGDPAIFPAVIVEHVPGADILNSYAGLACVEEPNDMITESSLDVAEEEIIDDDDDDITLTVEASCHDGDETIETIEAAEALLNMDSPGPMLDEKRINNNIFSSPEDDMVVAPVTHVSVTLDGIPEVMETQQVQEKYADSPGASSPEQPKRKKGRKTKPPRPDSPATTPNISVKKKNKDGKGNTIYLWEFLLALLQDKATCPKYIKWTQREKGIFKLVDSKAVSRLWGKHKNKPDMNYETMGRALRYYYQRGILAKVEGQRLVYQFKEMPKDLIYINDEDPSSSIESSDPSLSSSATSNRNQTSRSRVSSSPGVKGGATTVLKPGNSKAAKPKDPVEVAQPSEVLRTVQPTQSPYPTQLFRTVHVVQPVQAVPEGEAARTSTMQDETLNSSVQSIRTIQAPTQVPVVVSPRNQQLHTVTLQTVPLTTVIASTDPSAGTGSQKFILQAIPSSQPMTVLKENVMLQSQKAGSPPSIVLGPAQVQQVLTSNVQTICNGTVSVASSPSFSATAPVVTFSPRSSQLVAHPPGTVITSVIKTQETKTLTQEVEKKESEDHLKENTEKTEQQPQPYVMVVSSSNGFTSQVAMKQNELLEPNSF
# Chain of SPIB (Q01892 whole entry): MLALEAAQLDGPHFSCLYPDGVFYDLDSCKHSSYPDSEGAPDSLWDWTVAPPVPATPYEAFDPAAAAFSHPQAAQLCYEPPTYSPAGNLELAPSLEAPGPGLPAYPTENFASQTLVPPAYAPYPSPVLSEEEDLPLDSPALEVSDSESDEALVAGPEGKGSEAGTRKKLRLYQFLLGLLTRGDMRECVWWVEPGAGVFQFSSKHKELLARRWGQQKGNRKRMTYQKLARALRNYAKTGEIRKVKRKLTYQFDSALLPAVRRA
# Chain of ETV5 (P41161 whole entry): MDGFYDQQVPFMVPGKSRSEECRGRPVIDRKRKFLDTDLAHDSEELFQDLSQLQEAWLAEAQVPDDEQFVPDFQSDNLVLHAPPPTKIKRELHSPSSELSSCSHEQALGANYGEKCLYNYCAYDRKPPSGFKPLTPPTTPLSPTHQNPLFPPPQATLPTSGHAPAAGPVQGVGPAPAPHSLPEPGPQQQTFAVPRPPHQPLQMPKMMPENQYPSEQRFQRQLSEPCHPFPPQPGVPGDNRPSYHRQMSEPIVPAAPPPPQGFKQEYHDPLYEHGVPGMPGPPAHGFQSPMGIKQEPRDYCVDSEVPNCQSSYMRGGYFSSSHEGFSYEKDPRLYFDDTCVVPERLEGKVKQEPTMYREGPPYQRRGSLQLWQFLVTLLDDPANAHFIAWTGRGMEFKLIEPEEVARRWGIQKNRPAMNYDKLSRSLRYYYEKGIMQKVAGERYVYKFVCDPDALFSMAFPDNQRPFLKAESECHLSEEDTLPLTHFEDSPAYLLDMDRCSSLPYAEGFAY
sequence,measurement,setting,value
CACGCG,binding signal,FLI1,"1.32 fold enrichment (6-mer frequency, TF over GST control)"
same,binding signal,ELK1,"1.15 fold enrichment (6-mer frequency, TF over GST control)"
same,binding signal,GABPA,"1.23 fold enrichment (6-mer frequency, TF over GST control)"
same,binding signal,ERG,"1.18 fold enrichment (6-mer frequency, TF over GST control)"
same,binding signal,ELF1,"1.23 fold enrichment (6-mer frequency, TF over GST control)"
same,binding signal,EHF,"1.2 fold enrichment (6-mer frequency, TF over GST control)"
same,binding signal,SPI1,"1.08 fold enrichment (6-mer frequency, TF over GST control)"
same,binding signal,SPIB,"1.2 fold enrichment (6-mer frequency, TF over GST control)"
same,binding signal,ELK3,"1.14 fold enrichment (6-mer frequency, TF over GST control)"
same,binding signal,FEV,"1.16 fold enrichment (6-mer frequency, TF over GST control)"
same,binding signal,ETV5,"1.04 fold enrichment (6-mer frequency, TF over GST control)"
same,binding signal,HSF1,"1.1 fold enrichment (6-mer frequency, TF over GST control)"
same,binding signal,SPIC,"1.29 fold enrichment (6-mer frequency, TF over GST control)"
same,binding signal,ELF4,"1.2 fold enrichment (6-mer frequency, TF over GST control)"
same,binding signal,ELK4,"1.24 fold enrichment (6-mer frequency, TF over GST control)"
same,binding signal,ETV2,"1.18 fold enrichment (6-mer frequency, TF over GST control)"
same,binding signal,ELF3,"1.08 fold enrichment (6-mer frequency, TF over GST control)"
same,binding signal,ETV1,"1.09 fold enrichment (6-mer frequency, TF over GST control)"

# — PMC7862700, “An all-to-all approach to the identification of sequence-specific readers for epigenetic DNA modifications on cytosine”
